Experimental data as given in PubChem BioAssay AID504339 (National Center for Advancing Translational Sciences (NCATS), 2011).
About 17,000 (4.4%) of roughly 390,000 compounds were called active. Not shown: some 8% with an inconclusive outcome. The full list was thinned out, with actives kept by preference. Unmarked numbers belong to inactive results. Calls follow the shape of the dose curve; as a rule, active = well fitted inhibition curve with a large enough effect; inconclusive = small, poorly fitted or top-dose-only effect; inactive = no such curve, though single readings can be large or run the other way.

target: Lysine-specific demethylase 4A (Homo sapiens) (UniProt O75164); assay: qHTS Assay for Inhibitors of JMJD2A-Tudor Domain; conditions: AlphaScreen JMJD2A-Tudor / H3K4me3 peptide binding; series mostly up to 114 µM; activity change, negative = inhibition: at the top concentration; also: nearly all actives have a fitted effect of over 50% in size
Sequence (O75164 whole entry, looked up, the tested form may be a part): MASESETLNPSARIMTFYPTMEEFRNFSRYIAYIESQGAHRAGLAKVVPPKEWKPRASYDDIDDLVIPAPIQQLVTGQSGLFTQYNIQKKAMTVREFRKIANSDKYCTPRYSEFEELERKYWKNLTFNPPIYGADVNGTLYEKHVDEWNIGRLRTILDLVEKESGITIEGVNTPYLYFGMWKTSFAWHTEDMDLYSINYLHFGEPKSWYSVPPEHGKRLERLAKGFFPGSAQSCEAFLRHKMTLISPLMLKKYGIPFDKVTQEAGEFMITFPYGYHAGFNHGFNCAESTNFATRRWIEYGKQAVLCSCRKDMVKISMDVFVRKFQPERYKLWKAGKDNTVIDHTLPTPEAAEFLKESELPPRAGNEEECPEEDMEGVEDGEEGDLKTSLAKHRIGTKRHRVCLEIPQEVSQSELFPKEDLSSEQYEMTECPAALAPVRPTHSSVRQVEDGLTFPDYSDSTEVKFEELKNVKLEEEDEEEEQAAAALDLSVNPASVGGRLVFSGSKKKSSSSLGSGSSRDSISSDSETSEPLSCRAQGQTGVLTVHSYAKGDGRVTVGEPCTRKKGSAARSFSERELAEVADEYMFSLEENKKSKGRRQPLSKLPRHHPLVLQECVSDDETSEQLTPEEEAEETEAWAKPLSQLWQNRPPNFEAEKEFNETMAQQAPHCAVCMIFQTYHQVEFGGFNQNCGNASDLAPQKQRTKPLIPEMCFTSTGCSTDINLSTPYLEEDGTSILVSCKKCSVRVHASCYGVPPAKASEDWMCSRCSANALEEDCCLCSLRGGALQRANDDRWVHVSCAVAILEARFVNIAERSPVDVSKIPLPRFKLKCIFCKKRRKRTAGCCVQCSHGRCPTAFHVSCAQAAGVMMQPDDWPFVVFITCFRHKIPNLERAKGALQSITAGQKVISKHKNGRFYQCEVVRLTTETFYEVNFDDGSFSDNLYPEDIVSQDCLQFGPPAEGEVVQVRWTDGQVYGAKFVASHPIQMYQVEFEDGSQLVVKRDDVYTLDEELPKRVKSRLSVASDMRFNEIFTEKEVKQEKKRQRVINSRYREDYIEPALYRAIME
% is scaled to controls: 0 for no effect and ±100 for the full control effect; potency is read from the fitted curve at half-maximal effect.

Row | SMILES | activity change, negative = inhibition | Potency
1 | Cc1oc2ncnc(N3CCCCC3)c2c1C(=O)N1CCN(c2cccc(Cl)c2)CC1 | -35.6% | 
2 | COc1ccc(C)cc1-n1nnnc1SCc1nc2ccccc2c(=O)[nH]1 | -1.46% | 
3 | COc1ccccc1NC(=O)c1sc2nc(C)c(C(=O)Nc3ccc(Cl)cc3)c(-c3ccc(Br)cc3)c2c1N | -2.39% | 
4 | CCO/C=C1\C(=O)N(c2ccc(OCC)cc2)C(=O)c2ccccc21 | -24.8% | 
5 | CCCN(CCC)c1nc2c(C)cccn2c(=O)c1/C=C1/SC(=S)N(Cc2ccco2)C1=O |  | 35.5 µM (active)
6 | COC(=O)c1cc(NC(=O)CCS(=O)(=O)c2cc(Br)cc3c2N(C(=O)C2CC2)CC3)cc(C(=O)OC)c1 | -14.7% | 
7 | CCC(CC)c1nn2cc(-c3ccccc3)nc2s1 | 33.3% | 
8 | Cc1cc(=O)oc2cc(OC(C)C(=O)Nc3ccc(N4CCOCC4)cc3)ccc12 (stereo unspecified) |  | 89.1 µM (active)
9 | CCn1c(SCC(=O)NC2CC2)nnc1-c1ccncc1 | -4.14% | 
10 | Cc1ccc(CNC(=O)c2cccnc2Cl)cc1 | -11.1% | 
11 | Cc1cccc(N2CCN(c3ccc(C(=O)O)cc3NC(=O)c3ccccc3F)CC2C)c1 (stereo unspecified) |  | 56.2 µM (active)
12 | CCOc1ccc(NC(=O)Cn2c(=O)n(CCCC(=O)NCc3ccc4c(c3)OCO4)c(=O)c3ccccc32)cc1 | -5.46% | 
13 | O=C1CSC(=S)N1/N=C/c1ccc(O)c([N+](=O)[O-])c1 |  | 20 µM (active)
14 | COc1ccc(CC(=O)N2CC(=O)Nc3ccc(Br)cc3C2c2ccc(F)cc2)cc1OC (stereo unspecified) | -11.9% | 
15 | COc1cc(OC)c(C(=O)Nc2ccc(N(C)C)cc2)cc1OC |  | 79.4 µM (active)
16 | Cc1cccc(N(C)C(=O)CS(=O)(=O)c2cccc3nsnc23)c1 | -14.8% | 
17 | C[C@@H]1O[C@@H](OC[C@H]2O[C@@H](Oc3c(-c4ccc(O)cc4)oc4cc(O)cc(O)c4c3=O)[C@H](O)[C@@H](O)[C@@H]2O)[C@H](O)[C@H](O)[C@H]1O | -18.4% | 
18 | CCN1CCC2(CC1)N=C(c1ccc(F)cc1)C(=S)N2C(=O)c1ccc(C)cc1 |  | 31.6 µM (active)
19 | COc1ccc(-c2onc(C)c2C)cc1S(=O)(=O)NCc1cccs1 | -8.44% | 
20 | CCOc1ccc(OCC)c(NC(=O)CN(C)S(=O)(=O)c2cccc3nsnc23)c1 |  | 50.1 µM (active)
21 | COc1ccc(N(C)C(=O)C2CCN(S(=O)(=O)c3cc(Br)cc4c3N(C(C)=O)CC4)CC2)cc1 | -15% | 
22 | COc1ccc(NC(=O)NCc2ccc3c(c2)OCO3)c(OC)c1 | -0.641% | 
23 | O/N=C1\CC2(Cc3nonc31)OCCO2 | -3.95% | 
24 | CC(C)CCN(C(=O)Nc1ccc(Cl)c(Cl)c1)C(C)c1cccs1 (stereo unspecified) | -10.7% | 
25 | Cc1cccc(C)c1NC(=S)N1CCCCCC1 | 7.38% | 
26 | O=C(CCC1CCCN(C(=O)Cc2ccc(F)cc2)C1)N1CCN(c2ccccn2)CC1 (stereo unspecified) | 2.46% | 

Row | SMILES | activity change, negative = inhibition | Potency
27 | CC1=NOC(=O)/C1=C\c1ccccc1 |  | 25.1 µM (active)
28 | COc1ccc(-c2cc(C(F)(F)F)nc(SCC(=O)N(C)Cc3ccccc3)n2)cc1OC | 17.5% | 
29 | COc1ccc(NC(=O)c2cnc(Nc3ccc(C)c(Cl)c3)c3ccccc23)cc1OC | 3.07% | 
30 | COC(=O)c1ccc(-c2nc3cc(NC(C)=O)ccc3o2)cc1 | -2.29% | 
31 | Cn1c2ccccc2c(=O)c2c(=O)n(Cc3ccco3)c(COc3ccccc3)nc21 |  | 44.7 µM (active)
32 | CC(C)c1ccc(OCC(=O)N(Cc2ccc(N(C)C)cc2)C2CCS(=O)(=O)C2)cc1 (stereo unspecified) |  | 44.7 µM (active)
33 | Cc1cccc(N2CCN(C(c3ccccc3)c3nnnn3CC3CCCO3)CC2)c1C (stereo unspecified) | -8.9% [at 11.4 µM] | 
34 | Cc1ccc(N2C(=O)CC(Nc3cccc4ccccc34)C2=O)cc1 (stereo unspecified) | -16.5% | 
35 | O=C(Nc1ccc(-n2ccnc2P(=O)(O)c2ccccc2)cc1)c1ccccc1Br |  | 8.91 µM (active)
36 | COc1ccc(S(=O)(=O)Nc2ccccc2C(=O)N2CCCC2)cc1C | -9.89% | 
37 | COc1ccccc1CN1CCCC(N2CCN(c3ccc(F)cc3)CC2)C1 (stereo unspecified) | -23.8% | 
38 | CC(C)(C)N(CC#CCC(O)(c1ccccc1)C1CCCC1)CCO (stereo unspecified) |  | 50.1 µM (active)
39 | CCc1ccc(-n2nnc(-c3nc(-c4ccccc4)no3)c2C)cc1 | -5.52% | 
40 | FC(F)(F)c1cc(Nc2nc3ccccc3c3nncn23)ccc1Cl | -8.56% | 
41 | CCOC(=O)Cn1c(=O)n(C2CCCCC2)c2nc(-c3cccc(OC)c3)nc(C(N)=O)c21 | 6.39% | 
42 | CC(C)CCNC(=O)CSc1nc2ccccc2nc1Cc1ccc(Cl)cc1 | -8.77% | 
43 | O=[S+]([O-])(c1ccc(OC(F)(F)F)cc1)N1CCN([S+](=O)([O-])c2ccc3c(c2)OCCO3)CC1 | -25.3% | 
44 | Cc1cccc(NC(=O)c2nnn(CC(=O)Nc3ccc(C(C)C)cc3)c2N)c1C | 1.33% | 
45 | CCOc1ccc(S(=O)(=O)N2CCCCCC2)c2ccccc12 | 23.2% | 
46 | Cc1sc2ncn(CC(=O)N3CCN(c4ccc(F)cc4)CC3)c(=O)c2c1S(=O)(=O)N1CCN(c2ncccn2)CC1 | -19.1% | 
47 | CCn1c(CNS(=O)(=O)c2ccc(Cl)cc2)n[nH]c1=S |  | 10 µM (active)
48 | O=C(c1cc2ccccc2s1)N1CCN(c2ccccn2)CC1 | -5.3% | 
49 | CCCCn1c(CNC(=O)C23CC4CC(CC(C4)C2)C3)nnc1SCC(=O)Nc1ccc(C)cc1 | -34.3% | 
50 | O=C(N/N=C/c1ccc(Cl)cc1)c1nc2ccc([N+](=O)[O-])cc2c(=O)[nH]1 |  | 28.2 µM (active)
51 | Cc1nn(C(=O)c2c(F)cccc2F)c(C)c1S(=O)(=O)N1CCOCC1 | -6.39% | 
52 | Cc1ccc(NN=Nc2nc3c([nH]2)c(=O)n(C)c(=O)n3C)cc1 |  | 14.1 µM (active)

Row | SMILES | activity change, negative = inhibition | Potency
53 | Cc1ccc(NC(=O)Cc2ccc(NC(=O)N3CCCCc4ccccc43)cc2)cc1 | -23% | 
54 | CC1=C(C(=O)N2CCN(c3cccc(C(F)(F)F)c3)CC2)C2(CCCCC2)OC1=O | -3.37% | 
55 | Cc1ccc(CSc2nnc(-c3cnccn3)n2C)cc1 | -8.62% | 
56 | Cc1ccc(C2=C/C(=C\c3cccnc3)C(=O)O2)cc1 | -18.6% | 
57 | CCOc1cccc(NC(=O)CSc2ncc(-c3ccc(Cl)cc3)[nH]2)c1 | -16.1% | 
58 | COc1ccc2c(c1)CCc1c(C(=O)Nc3cc(C)ccc3O)noc1-2 | -14% | 
59 | CC1=C(C(=O)Nc2ccccc2Cl)C(c2cccs2)n2ncnc2N1 (stereo unspecified) | -9.58% | 
60 | Cc1ccc(CNC(=O)Cn2c(=O)ccc3cc(S(=O)(=O)N4CCCC4)ccc32)cc1 | -0.323% | 
61 | CCc1ccc(Nc2n[n+](-c3ccccc3)c(-c3cccc(Cl)c3Cl)s2)cc1 |  | 56.2 µM (active)
62 | CCOc1cc(-c2nnc(SCC(=O)NC3CCCC3)nc2-c2ccc(OC)c(OCC)c2)ccc1OC | -17.3% | 
63 | COCCNS(=O)(=O)c1cc(-c2nn3c(C)nnc3c3ccccc23)ccc1C | -10.4% | 
64 | CC(=O)Nc1ccc(NC(=O)CCCc2nc(-c3ccc(C(C)(C)C)cc3)no2)cc1 | -15.6% | 
65 | O=C(COC(=O)c1ccccc1)c1ccc2c(c1)OCCO2 | 2.03% | 
66 | O=C(NCCCN1CCOCC1)c1ccc2c(c1)N(Cc1cccc(F)c1)C(=O)c1ccccc1S2 | 0.389% | 
67 | CC(CN1CCOCC1)c1ccccc1 (stereo unspecified) | -4.19% | 
68 | COc1ccc(S(=O)(=O)Nc2cc3c(C(=O)OC(C)C)c(C)oc3c3ccccc23)cc1 |  | inactive
69 | COc1cccc(N=C2SC(C(=O)Nc3cccc(Cl)c3)CC(=O)N2C)c1 (stereo unspecified) | -17% | 
70 | C=CS(=O)c1sc(Cl)c(N2CCOCC2)c1[N+](=O)[O-] (stereo unspecified) |  | 50.1 µM (active)
71 | O=C(C1CCCN(S(=O)(=O)c2ccc([N+](=O)[O-])cc2)C1)N1CCCCC1 (stereo unspecified) | -6.21% | 
72 | CN(C)Cc1c(C#N)c2ccccc2n1C | -15.2% | 
73 | COc1cccc(NC(=O)Nc2ccc3c(c2)N(C)C(=O)c2ccccc2S3)c1 | -24.2% | 
74 | Cc1cc(Cl)ccc1NC(=O)Cc1ccc(NC(=O)N2CCCCc3ccccc32)cc1 | -24% | 
75 | Cc1ccc(Cn2c(CCCNC(=O)C3CCCCC3)nc3ccccc32)cc1 | -22.5% | 
76 | Cc1ccccc1C(=O)NCc1nc(-c2ccc(Cl)cc2)no1 | -14.9% | 
77 | CCN(CC)S(=O)(=O)c1ccc2c(c1)c(=O)c(C(=O)N1CCN(c3cccc(Cl)c3)CC1)cn2C | -31.3% | 
78 | CN(C)c1ccc(C(CNS(=O)(=O)c2cc(F)ccc2F)N2CCOCC2)cc1 (stereo unspecified) | -27.5% | 

Row | SMILES | activity change, negative = inhibition | Potency
79 | CN(Cc1ccccc1)c1ccc(-c2nc(-c3ccccc3)no2)cc1[N+](=O)[O-] | -8.94% | 
80 | Cc1ccc(NC(=O)CCN2C(=O)c3ccccc3C2=O)cc1C | -6.38% | 
81 | Cc1nn2c(=O)cc(COC(=O)c3cccc(NC(=O)COc4ccccc4Cl)c3)nc2s1 | -21.9% | 
82 | O=C(NCc1ccccc1)c1cccc(NC(=O)N2CCSc3ncccc32)c1 | 5.17% | 
83 | O=C(c1cn2ccccc2n1)N1CCc2c([nH]c3ccccc23)C1c1ccccn1 (stereo unspecified) | -25.6% | 
84 | Cc1cccc(NC(=O)Cn2cc(S(=O)(=O)Cc3ccccc3Cl)c3ccccc32)c1 | -14.9% | 
85 | COc1ccc(C2C(=O)N(C3CCCCC3)CC(=O)N2Cc2ccccc2Cl)cc1OC (stereo unspecified) | -23.9% | 
86 | CCn1cc(C(=O)NCc2ccc(C)cc2)c(=O)c2cc(S(=O)(=O)N3CCc4ccccc4C3)ccc21 | -23% | 
87 | CCc1cccc(C)c1NC(=O)COC(=O)CNC(=O)c1cccs1 | -15.8% | 
88 | CC(=O)c1ccccc1NC(=O)C1CC(=O)N(c2ccc3c(c2)OCCO3)C1 (stereo unspecified) | -18.8% | 
89 | Cc1ccc2c(c1)C1CN(C)CCC1N2S(=O)(=O)c1cccc(F)c1 (stereo unspecified) | -12.8% | 
90 | CCOc1cccc(/C(O)=C2/C(=O)C(=O)N(CCOC)C2c2ccncc2)c1 (stereo unspecified) | -15.7% | 
91 | Cc1cc(C)c(NC(=O)c2cc3sc(Cl)cc3n2C)c(C)c1 | -1.09% | 
92 | COc1ccc(N2C(=O)CS(=O)(=O)C23C(=O)N(Cc2ccc(C)cc2)c2ccccc23)cc1Cl (stereo unspecified) | -16.8% | 
93 | Cc1cccc2c(=O)cc(CSc3ccccc3NC(=O)C(C)C)[nH]c12 | -6.49% | 
94 | CCN(CC)c1ccc(/C=N/NC(=O)c2cnccn2)c(O)c1 | -20.4% | 
95 | Cc1onc(-c2ccccc2Cl)c1C(=O)N(Cc1ccc(N(C)C)cc1)C(C)C |  | 39.8 µM (active)
96 | CCCN(CCC)S(=O)(=O)c1ccc(C(=O)Nc2sc3c(c2C(=O)OC)CCN(CC)C3)cc1 | -9.17% | 
97 | Cc1ccc(NC(=O)c2oc3ccc(S(=O)(=O)N4CCCCC4)cc3c2C)cc1Cl | -13.8% | 
98 | O=C1CC(c2ccc(F)cc2F)c2cc3c(cc2N1)OCO3 (stereo unspecified) | -15.8% | 
99 | Cc1ccc(C)c(N2CCN(CCCNC(=O)Nc3ccc(Cl)cc3)CC2)c1 | -24% | 
100 | O=C(N/N=C/c1cccc(OC(=O)c2ccc([N+](=O)[O-])cc2)c1)c1cccnc1 | -9.12% | 
101 | COc1cccc(C(=O)NC2(C(F)(F)F)C(=O)Nc3c2c(=O)[nH]c(=O)n3-c2ccc(C)cc2)c1 (stereo unspecified) | -7.22% | 
